TSHR antag: Antagonists of the Thyroid Stimulating Hormone Receptor: HTS campaign. Thyrotropin receptor (Homo sapiens), P16473. TSHR-expressing cells, TSH-stimulated cAMP HTRF, 2 h; active compounds read low. activity change, negative = inhibition, % at 11.5 µM. actives 0.2% (n = 330,000). AID 504810, 2011;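 active = activity change below a set negative limit, meaning inhibition stronger than a set level, cut at about -70% in these data; inconclusive = activity change between two set negative limits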; also: % is scaled to controls: 0 for no effect and ±100 for the full control effect
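Freshly harvested TSHR cells receive pin-tooled compound, then EC80 TSH at 4nM final. After 2 hours at 37 deg C, antibody in lysis buffer and cAMP-d2 are added; 30 minutes at ambient temperature precede the HTRF read.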
GLP-1R inv ag: qHTS of GLP-1 Receptor Inverse Agonists (Inhibition Mode). Glucagon-like peptide 1 receptor (Homo sapiens), P43220. HEK293 GLP-1R CRE-luciferase, luminescence, 24 h; GLP-1R form is constitutively active. Potency, µM (top dose mostly 38.3 µM), for inactives: at the highest dose activity change, negative = inhibition, usual class: inhibitors. actives 1.6% (n = 410,000). AID 624417, 2012; also: potency is read from the fitted curve at half-maximal effect; % is scaled to controls: 0 for no effect and ±100 for the full control effect; nearly all actives have a fitted effect of over 55% in size
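HEK293 cells stably co-expressing a cAMP-responsive luciferase reporter and constitutively active GLP-1R were seeded, incubated 12 h, then exposed to compounds for 24 h at 37 C. Luminescence was read 12 min after detection reagent; inverse agonists lower signal.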
GLP-1R agonist: qHTS of GLP-1 Receptor Agonists | Glucagon-like peptide 1 receptor (Homo sapiens), P43220 | HEK293 GLP-1R CRE-luciferase, luminescence, 4-6 h; cells express a hypersensitive GLP-1R form | Potency, µM (series often up to 45.6 µM), for inactives: at the highest dose activation, most hits filed as activators | actives 0.007% (n = 380,000) | AID 624172, 2012; also: potency is read from the fitted curve at half-maximal effect; % of control where 0% means no effect
PTHR1 ag: qHTS for PTHR1 Agonists: Primary Screen. actives 0.075% (n = 410,000). HEK293 GP2 PTHR1 cells, GloSensor cAMP luminescence, 1 h. Potency, µM (titrated, usually from 115 µM), without a hit: top-dose activation, hits mostly activators; also: potency is read from the fitted curve at half-maximal effect; nearly all actives have a fitted effect of over 55% in size
Target sequence (Q03431 whole entry, looked up): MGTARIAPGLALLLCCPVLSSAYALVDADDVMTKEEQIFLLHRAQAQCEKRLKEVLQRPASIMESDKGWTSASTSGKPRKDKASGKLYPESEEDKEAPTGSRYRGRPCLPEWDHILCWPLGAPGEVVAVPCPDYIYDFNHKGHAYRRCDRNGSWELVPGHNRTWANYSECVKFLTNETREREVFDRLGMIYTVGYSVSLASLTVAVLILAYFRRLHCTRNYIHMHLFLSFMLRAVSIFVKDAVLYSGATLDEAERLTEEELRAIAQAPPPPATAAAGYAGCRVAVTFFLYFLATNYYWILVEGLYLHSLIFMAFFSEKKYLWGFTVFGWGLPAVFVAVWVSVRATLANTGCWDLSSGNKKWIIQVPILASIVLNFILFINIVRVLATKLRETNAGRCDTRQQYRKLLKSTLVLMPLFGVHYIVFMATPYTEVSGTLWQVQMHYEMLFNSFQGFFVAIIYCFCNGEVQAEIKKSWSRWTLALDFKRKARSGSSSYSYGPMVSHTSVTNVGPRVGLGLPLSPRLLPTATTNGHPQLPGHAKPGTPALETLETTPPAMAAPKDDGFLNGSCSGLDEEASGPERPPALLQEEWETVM
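HEK-293-derived GP2 cells expressing PTHR1 and a GloSensor cAMP reporter, 3,000/well, plated overnight, given luciferin plus IBMX (each 0.5 mM as added) for 1 h at 37 °C, then compound for 1 h at 37 °C. Luminescence was read after 15 min at room temperature.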
HEK293 tox: qHTS of GLP-1 Receptor Inverse Agonists: Cytotox Screen. HEK293 cAMP-luciferase reporter cells, luminescence, 24 h. Potency, µM (top dose mostly 38.3 µM), for the others: at the top dose activity change, negative = inhibition, most hits filed as inhibitors. actives 0.13% (n = 410,000);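 also: loss of luciferase light is scored as toxicity; potency is read from the fitted curve at half-maximal effect; % is scaled to controls: 0 for no effect and ±100 for the full control effect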
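A 23 nL compound transfer followed 12 hours of cell culture at 37 deg C; exposure then lasted 24 hr. Luciferase assay detection reagent was dispensed and plates read for luminescence after a 12 min room-temperature wait.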
The depositor's hits bear a star; ! = not active in a repeat. Most compounds without a hit are left out; they make up all but 1.8% or so of the library. Unless noted, calls follow the shape of the dose curve; as a rule, active = well fitted curve in the direction sought with a large enough effect; inconclusive = small, poorly fitted or top-dose-only effect, or another doubt; inactive = no such curve, though single readings can be large; an effect the other way counts as inactive or inconclusive.

For CC(=O)Nc1ccc(S(=O)(=O)NCC2CCC(C(=O)NCCCN(C)Cc3ccccc3)CC2)cc1 (centres undefined) the results were TSHR antag 13.0, GLP-1R inv ag inconclusive, GLP-1R agonist -3.1%, PTHR1 ag -16.5% and HEK293 tox -1.2%.
`ON=C1c2cc(OCCN3CCCCC3)ccc2-c2ccc(OCCN3CCCCC3)cc21` gave TSHR antag 1.3, GLP-1R inv ag 12.6µM*, GLP-1R agonist -21.7%, PTHR1 ag inactive and HEK293 tox 3.55µM*.
Screening Cc1ccccc1Nc1nc2ccccc2s1 returned TSHR antag -5.7, GLP-1R inv ag 11.2µM*, GLP-1R agonist 2.4%, PTHR1 ag inactive and HEK293 tox 0.4%.
For Cc1ccccc1S(=O)Cc1ccc(C(=O)NC2CC2)o1 (centres undefined) the results were TSHR antag 0.6, GLP-1R inv ag 8.4%, GLP-1R agonist -4.5%, PTHR1 ag -3.3% and HEK293 tox 5.9%.
Screening O=C(NCC(O)c1ccc([N+](=O)[O-])cc1)C(c1ccccc1)c1ccccc1 (centres undefined) returned TSHR antag 2.8, GLP-1R inv ag inconclusive, GLP-1R agonist 15.1%, PTHR1 ag -19.1% and HEK293 tox -6.7%.
CC(=O)c1cccc(NC(=O)c2ccc3c(c2)CCCC3)c1 was read as TSHR antag -130.6*, GLP-1R inv ag inconclusive, GLP-1R agonist 17.7%, PTHR1 ag -3.8% and HEK293 tox inconclusive.
CNC(=O)c1ccc2c(c1)N=C(C)c1cc(C)ccc1S2 was read as GLP-1R inv ag inconclusive, GLP-1R agonist 0.5%, PTHR1 ag -10.7% and HEK293 tox -24.7%.
CCCOc1ccc(CCc2n[nH]c(=S)n2-c2ccccc2)cc1 was read as TSHR antag 6.2, GLP-1R inv ag -16.4%, GLP-1R agonist 13.6%, PTHR1 ag -13.5% and HEK293 tox inconclusive.
`CCS(=O)(=O)c1ncc(Cl)c(C(=O)Nc2ccccc2OC)n1` gave TSHR antag -14.4, GLP-1R inv ag 130.1%, GLP-1R agonist -2.6%, PTHR1 ag -32.3% and HEK293 tox -13.4%.
Screening O=C(COc1ccc2c(c1)C(=O)CC1(CCCCC1)O2)NCc1ccccc1 returned TSHR antag -12.1, GLP-1R inv ag 11.2µM*, GLP-1R agonist 9.0%, PTHR1 ag inactive and HEK293 tox 11.5%.
`CCC12CN3CC(C)(CN(C1)C3c1c(C)[nH]c3ccccc13)C2=O` (centres undefined) gave GLP-1R inv ag -12.5%, PTHR1 ag inactive and HEK293 tox -1.9%.
NS(=O)(=O)c1ccc(CNC(=S)Nc2ccc(F)c(Cl)c2)cc1 was read as TSHR antag 2.3, GLP-1R inv ag inconclusive, GLP-1R agonist 6.9%, PTHR1 ag inactive and HEK293 tox -0.6%.
`Clc1cccc(Cl)c1C1Nc2cccc3cccc(c23)N1` gave TSHR antag -70.5*, GLP-1R inv ag 191.1%, GLP-1R agonist -4.1%, PTHR1 ag -55.0% and HEK293 tox inconclusive.
`CCn1c(=S)sc2c(=O)n(CC(=O)Nc3ccccc3OC)c(C)nc21` gave TSHR antag -134.1*, GLP-1R inv ag -20.3%, GLP-1R agonist 1.3%, PTHR1 ag inactive and HEK293 tox -3.5%.
`COc1ccc(S(=O)(=O)N2CC3CCCN3c3cc(C(F)(F)F)ccc32)cc1` (centres undefined) gave TSHR antag -22.7, GLP-1R inv ag 10µM*, GLP-1R agonist -2.9%, PTHR1 ag inactive and HEK293 tox 18.7%.
For CSc1ccc(-c2nc3c(C)cccn3c2Nc2ccc3c(c2)OCCO3)cc1 the results were GLP-1R inv ag inconclusive, PTHR1 ag inactive and HEK293 tox -5.8%.
`CC1CCCN(Cc2nc(Cc3ccccc3Cl)no2)C1` (centres undefined) gave TSHR antag -5.4, GLP-1R inv ag 10µM*, GLP-1R agonist 12.8%, PTHR1 ag -50.6% and HEK293 tox 0.6%.
For Cc1onc(-c2ccccc2Cl)c1C(=O)O/N=C(\N)c1ccccc1 the results were TSHR antag -15.3, GLP-1R inv ag 10µM*, GLP-1R agonist 16.0%, PTHR1 ag inactive and HEK293 tox inconclusive.
For Cc1nn(Cc2c(F)c(F)c(F)c(F)c2F)c(C)c1NC(=O)c1ccc(COc2ccccc2Cl)o1 the results were TSHR antag -1.8, GLP-1R inv ag 10µM*, GLP-1R agonist -3.1%, PTHR1 ag -9.6% and HEK293 tox -7.0%.
Screening CN1CCN(c2ncnc3scc(-c4ccccc4Cl)c23)CC1 returned TSHR antag 0.0, GLP-1R inv ag 1.41µM*, GLP-1R agonist -3.7%, PTHR1 ag inactive and HEK293 tox 0.0%.
For CCOC(=O)c1c(Oc2ccc(OC)cc2)nnc(-c2ccccc2)c1-c1ccccc1 the results were GLP-1R inv ag inconclusive, PTHR1 ag -16.1% and HEK293 tox 1.7%.
O=C(Nc1cccc2cccnc12)c1ccc(-c2cccc(Cl)c2)o1 was read as GLP-1R inv ag 4.2%, GLP-1R agonist 2.1%, PTHR1 ag inactive and HEK293 tox 0.7%.
Screening Cc1ccc(NC(=S)NCCSc2ccc(Cl)cc2)cc1 returned TSHR antag 2.6, GLP-1R inv ag inconclusive, GLP-1R agonist 9.2%, PTHR1 ag -7.1% and HEK293 tox inconclusive.
`CCN1CCN(C(c2cccs2)C(C)NS(=O)(=O)c2ccc(Br)cc2)CC1` (centres undefined) gave TSHR antag 28.7, GLP-1R inv ag 11.2µM*, GLP-1R agonist -4.1%, PTHR1 ag 2.2% and HEK293 tox inconclusive.
`COc1cc(-c2nc3ccc(C)cn3c2Nc2ccc(Cl)cc2)ccc1O` gave GLP-1R inv ag 3.55µM*, PTHR1 ag -15.6% and HEK293 tox inconclusive.
For COc1cc(/C=N/NC(N)=S)cc(Br)c1OCc1ccccc1F the results were TSHR antag -1.7, GLP-1R inv ag -6.9%, GLP-1R agonist -0.2%, PTHR1 ag inactive and HEK293 tox 5.62µM*.
C/C(=N\NC(=O)c1n[nH]c2c1CCC2)c1ccco1 was read as TSHR antag -6.2, GLP-1R inv ag 1.78µM*, GLP-1R agonist -6.2%, PTHR1 ag -23.6% and HEK293 tox 13.4%.
Screening CC(C)OC(=O)c1ccc(NC(=O)c2cccc(-n3cnnn3)c2)cc1 returned TSHR antag 17.0, GLP-1R inv ag 7.08µM*, GLP-1R agonist 7.6%, PTHR1 ag -33.7% and HEK293 tox -24.0%.
